Each structure is given as a SMILES string. About 2,100 (0.95%) of roughly 220,000 compounds were called active. For the sample, actives were picked, then their nearest neighbours and some compounds at random. Unmarked numbers belong to inactive results.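 How the source made its calls: active means compounds that cut the binding signal by more than half at the single screening dose; inactive means the rest.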

Induced myeloid leukemia cell differentiation protein Mcl-1 (Homo sapiens), sequence (Q07820 whole entry, looked up): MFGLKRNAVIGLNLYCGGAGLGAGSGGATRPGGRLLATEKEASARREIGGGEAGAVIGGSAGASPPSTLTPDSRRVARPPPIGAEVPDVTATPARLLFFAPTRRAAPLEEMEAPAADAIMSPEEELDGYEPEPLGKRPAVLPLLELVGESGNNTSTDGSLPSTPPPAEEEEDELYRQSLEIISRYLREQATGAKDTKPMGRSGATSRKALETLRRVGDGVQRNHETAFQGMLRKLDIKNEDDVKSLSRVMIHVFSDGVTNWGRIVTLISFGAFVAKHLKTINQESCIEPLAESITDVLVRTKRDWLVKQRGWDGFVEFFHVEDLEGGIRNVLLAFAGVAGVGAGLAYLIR

The assay concerns the target Induced myeloid leukemia cell differentiation protein Mcl-1 (Homo sapiens) (UniProt Q07820). As to the kind of experiment: Mcl-1/Bid binding inhibitors, primary screen, biochemical, TR-FRET, 1536-well (AID 1021).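 Further: His-tagged Mcl-1 with europium anti-His antibody binding Bid BH3 peptide; 0% = Mcl-1 plus peptide wells and 100% = peptide-only wells.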 The following applies: TR-FRET Mcl-1/Bid-Dy647 peptide binding, at 21.7 µM, stronger effect = higher value. Background: Time-resolved FRET reads energy transfer from a long-lived donor to a nearby acceptor.
By inhibition is commonly meant the drop in the measured response relative to a control, in per cent. Turning to `COc1ccc2nc(NC(=O)c3ccc(Br)s3)sc2c1`, the inhibition was 4.41%.
As for `Cc1ccccc1CCN(CC(=O)NC1CCCCC1)C(=O)c1csnn1`, the figure is -16.2%.
Next, `Clc1ccccc1CSc1nnc(-c2ccco2)c(-c2ccco2)n1`: 99.3% (active).
For `COc1cc(/C=N/Nc2nc3ccccc3s2)ccc1O`, the inhibition is -5.09%.
Next, `Cc1ccc(-c2cc(C(=O)NN)n[nH]2)o1`: -33.4%; `CCOC(=O)c1cnc2[nH]c3ccccc3n2c1=O`: 10.7%; `COc1ccc(-c2csc3ncnc(Oc4ccc5c(C)cc(=O)oc5c4)c23)cc1`: 63.3% (active).
In the case of `CCc1cc2c(SCC(=O)Nc3ncc(Cl)c(C)c3Cl)ncnc2s1`, the inhibition is -33.7%.
Next, `Cc1c(C(=O)Nc2ccccc2)sc2nc3n(c(=O)c12)CCCCC3`: -9.14%; `CCOc1cc(C(=O)OCC(=O)Nc2cccc(C)c2)ccc1OCC(=O)N1CCOCC1`: -54%; `Cc1cccc(NC(=S)NC23CN4CN(CN(C4)C2)C3)c1`: -75.3%.
As for `Nc1nnc(SCC(=O)NC2CCCc3ccccc32)s1` (configuration not stated), the figure is -21.1%; as for `CCc1cc2c(N3CCN(c4nnc(CC)s4)CC3)ncnc2s1`, 56.7% (active); as for `O=C(CS(=O)(=O)c1ccc(C(F)(F)F)cn1)NNC(=O)c1ccccc1`, -2.12%.
As for `CCCC/S(C)=N/S(=O)(=O)c1ccc(C)cc1` (configuration not stated), the figure is 4.25%; as for `CC1(C)CC(=O)C(C=NCCN2CCN(C(=S)Nc3cccc(Cl)c3)CC2)=C(O)C1`, -49.6%.
As for `CCOC(=O)c1cnc(COc2ccccc2Cl)[nH]c1=O`, the inhibition is 7.19%.
Turning to `Cc1ccc2nc(-c3cccc(Br)c3)cc(C(=O)Nn3cnnc3)c2c1`, the inhibition was -15.1%.
On to `CCCCCOc1ccc(CSC2=NCCN2)cc1[N+](=O)[O-]`, for which the inhibition was -26.2%.
As for `O=C1[C@@H]2C(c3cccnc3)=NO[C@@H]2C(=O)N1c1ccc(Cl)cc1Cl`, the figure is -19.8%; as for `Cn1nccc1NC(=O)Nc1ccc(OC(F)(F)F)cc1`, -8.69%; as for `O=C(COC(=O)Cn1cnc2ccccc2c1=O)NCc1ccccc1Cl`, 8.62%.
As for `Cc1[nH]c2ccccc2c1/C=N\NC(=O)Cn1nnc(-c2ccccc2)n1`, the figure is 65.2% (active); as for `COc1ccc(CN2CCCC(CNC(=O)c3ccc(F)cc3)C2)cc1OC` (configuration not stated), -22.9%; as for `O=S(=O)(Nc1n[nH]c(C(F)(F)F)n1)c1ccccc1`, -11.3%.
As for `COc1ccccc1C(=O)NNC(=O)c1ccc(NC(=O)c2ccccc2)cc1`, the figure is -23.3%; as for `Cc1cccn2c(CN(C)C3CCCc4ccccc43)c(C(=O)N3CCOCC3)nc12` (configuration not stated), 54.6% (active); as for `C=CCSC(CC)(CC)C(N)=O`, -11%.
On to `Cc1cc(/C=C2/C(=N)N3C(=NC2=O)SN=C3S(C)(=O)=O)c(C)n1-c1ccccc1`, for which the inhibition is -35.9%.
Next, `CCC(C)(C)NC(=O)C1c2ccccc2Oc2ccccc21`: -5.83%; `N#Cc1c(NCCO)ccc([N+](=O)[O-])c1NCCO`: -25.7%; `CCC(CC)NC(=O)CSc1nnc(-c2c[nH]c3ccccc23)o1`: 1.1%.
Next, `Cc1cc(NC(=O)c2cccc(N3C(=O)CCC3=O)c2)no1`: -19.2%; `O=C(CN1CCN(c2ccc(O)cc2)CC1)Nc1cc(S(=O)(=O)N2CCOCC2)ccc1Cl`: -49.6%; `Cc1ccc(Nc2cc(=O)n(C3CCCCC3)c(=O)[nH]2)cc1C`: 94.6% (active).
Regarding `NC1=NC(=O)S/C1=C\c1ccc(O)cc1`, the inhibition was -45.3%.
Consider `COC(=O)c1c(NC(=O)c2c(Cl)cnn2C)sc(C)c1C`, for which the inhibition is -24%.
For `C/C(=N\Nc1cccc(C(=O)O)c1)c1ccc2c(c1)Nc1ccccc1S2`, the inhibition was 92% (active).
In the case of `O=S(=O)(/N=C(/Nc1ccccn1)c1ccccc1)c1ccc(Cl)cc1`, the inhibition is -22.6%.
As for `Cc1cc(C)nc(Nc2ncn[nH]2)n1`, the figure is -30%; as for `COCCN(CCOC)c1nc(N)c2c(N)nc3c(c2c1C#N)CC(=O)N3Cc1ccc(Cl)cc1`, 54.2% (active); as for `CC1(C)CC(=O)C=C(Nc2ccccc2)C1`, -54%.
Next, `N#Cc1c(N)nc2c(c1N)CC(C(F)(F)F)O2` (configuration not stated): 1.45%; `Cc1cccc(C2C3=C(CCCC3=O)N=C3c4ccccc4C(=O)C32)c1` (configuration not stated): -45%; `CCOC(=O)Nc1ccc2c(c1)N(C(=O)CCN1CCN(CCO)CC1)c1ccccc1CC2`: 51.3% (active).
As for `COc1ccc2nc(NC(=O)NC3CCCCC3)sc2c1`, the figure is -6.76%; as for `COc1ccccc1C1CCN(c2ccc([N+](=O)[O-])cn2)CC1`, -13.5%; as for `Cc1ccc(-c2noc(CSc3nnnn3-c3ccccc3)n2)cc1`, 0.82%.
Turning to `CN1C2CCC1/C(=C\c1ccccc1Cl)C(=O)/C2=C\c1ccccc1Cl`, the inhibition is 7.72%.
Next, `CCCCN1Cc2c(nc3cc(-c4ccccc4)[nH]n3c2=O)C1=O`: -37.8%.
As for `Cc1ccccc1CN(c1ccc(C(=O)NCC2CCCO2)cc1)S(C)(=O)=O` (configuration not stated), the figure is -0.03%; as for `Oc1ccc(-c2nncn2-c2ccccc2)cc1`, -19.8%; as for `O=C(O)c1ccc(NS(=O)(=O)c2cccc3nsnc23)cc1`, 101% (active).
Next, `COc1ccc(CCNC(=O)COC(=O)C2CCCCC2)cc1`: -25.9%; `O=[N+]([O-])c1ccc(N/N=C/c2ccccc2)cc1`: -8.01%.
As to `CC(C)C[C@H](CO)Nc1nc(N(C)c2cccc(Cl)c2)c2ncn(C(C)C)c2n1`, the inhibition is -56.4%.
For the compound `CCc1ccnc(NS(=O)(=O)c2ccc3c(c2)OCCO3)c1`, the inhibition was -5.34%.
Next, `Cc1ccc(C)c(SCc2nc3sc(C(=O)O)c(C)c3c(=O)[nH]2)c1`: -24.1%; `COc1ccccc1C(=O)Nc1ccc(OCc2nnc3c4ccccc4c(C)nn23)cc1`: 59.8% (active).
Next, `COc1ccccc1Cn1c(CO)nc2ccccc21`: -24.8%.
As for `COc1ccc(C(=O)OCC(=O)NCC2CCCO2)cc1[N+](=O)[O-]` (configuration not stated), the figure is -15.9%.
For the compound `Nc1c(Cl)cc(S(N)(=O)=O)cc1S(N)(=O)=O`, the inhibition is -8.81%.

Values taken from PubChem BioAssay AID1021 (Emory University Molecular Libraries Screening Center, 2008).
